Here are results for 12 molecules from PubChem BioAssay AID1347087 (National Center for Advancing Translational Sciences (NCATS), 2019).

Results filed as inconclusive are left out. The source made the active and inactive calls. Calls follow the shape of the full dose curve.

The nature of this assay: qHTS for Inhibitors of the Functional Ribonucleoprotein Complex (vRNP) of Lassa (LASV) Arenavirus: LASV Confirmatory Screen - GLuc reporter signal. To be noted: LASV minigenome vRNP, Gaussia luciferase reporter; series mostly up to 53.9 µM. (In qHTS, concentration-response curves come from the screen itself.)
For the molecule `CCCCCC[C@H]1C(=O)O[C@H](C)[C@H](NC(=O)c2cccc(NC=O)c2O)C(=O)O[C@@H](C)[C@@H]1OC(=O)CC(C)C`, the Potency was 0.0306 µM (active).

`Cc1ncc([N+](=O)[O-])n1CC(C)O` (configuration not stated): the Potency entry is “inactive”.

Turning to `C=C(C)[C@H]1Cc2c(ccc3c2O[C@@H]2COc4cc(OC)c(OC)cc4[C@@H]2C3=O)O1`, the Potency was 0.0306 µM (active).

For `COc1cc2c(cc1OC)CC(=O)N(CCCN(C)C[C@H]1Cc3cc(OC)c(OC)cc31)CC2`, the Potency result was “inactive”.

As to `CCc1cncnc1N1CCN(Cc2nc3ccc(C(F)(F)F)cc3[nH]2)CC1`, the Potency was 3.95 µM (active).

Take `CNCCCC1c2ccccc2C=Cc2ccccc21`: the Potency is 30.6 µM (active).

For the molecule `COc1ccc2c(c1OC)CN1CCc3cc4c(cc3C1C2)OCO4` (configuration not stated), the Potency was 21.7 µM (active).

Regarding `Cc1cc(N)c2ccccc2[n+]1CCCCCCCCCC[n+]1c(C)cc(N)c2ccccc21`, the Potency was 1.37 µM (active).

As to `O=C(Nc1ccccc1)c1cc([N+](=O)[O-])ccc1Cl`, the Potency is 24.3 µM (active).

Regarding `Nc1ccc([N+](=O)[O-])cc1O`, the Potency was 0.396 µM (active).

As for `CO/C=C(/C(=O)OC)c1ccccc1Oc1cc(Oc2ccccc2C#N)ncn1`, the Potency is 6.27 µM (active).

Turning to `CCCCCN=C(N)N/N=C/c1c[nH]c2ccc(OC)cc12`, the Potency was 8.63 µM (active).
